The panel holds about 83,000 compounds, 20% with a hit somewhere; the sample as a whole holds those more often.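 Cells were grown in 96-well plates and exposed to the test compound at a single concentration for 48 hours; results are reported as percent growth, with values below 10 considered active.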 Values without a mark were called inactive. Active and inactive are the calls of the source.
tested on: SNB-19 CNS; test: NCI-60 one-dose screen, 48 h (100 = growth as untreated, 0 = no growth, -100 = all killed); conditions: 10 µM unless noted
Protocol: Growth inhibition of the SNB-19 human tumor cell line is measured as a screen for anti-cancer activity. Cells are grown in 96 well plates and exposed to the test compound for 48 hours. Compounds are tested at a single concentration, which is 10^-5 M for most compounds. The reported endpoint is percent growth (GI% or GIPRCNT), where numbers from 0 - 100% represent growth inhibition, and numbers from -100% - 0 represent cell death. For example, a value of 40 represents 60% growth inhibition. A value of 0 means no net growth occurred over the course of the experiment. A value of -40 indicates 40% of cells at the beginning of the experiment died by the end of the experiment. A value of -100 means all cells are dead at the end of the experiment.
NCI-60 Human Tumor Cell Lines Screen was performed using the standard one-dose NCI protocol, which is described in more detail at https://dtp.cancer.gov/discovery_development/nci-60/default.htm.
Compounds with GIPRCNT values below 10 were considered active. Activity score was based on GIPRCNT using the following formula: […]
Score is 0 for GIPRCNT values of 100 or above, 50 for GIPRCNT values of 0, and 100 for GIPRCNT values of -100.

| Structure (SMILES) | growth |
| --- | --- |
| CCCN1CCN(c2ccc3nc(-c4ccc5nc(-c6ccc(OCC)cc6)[nH]c5c4)[nH]c3c2)CC1 | 62% |
| CCOc1ccc(-n2nc(C(=O)Nc3cc(OC)c(OC)c(OC)c3)nc2-c2cc(OC)c(OC)c(OC)c2)cc1 | 82.1% |
| COc1cccc(C2=NN3C(C2)c2cc(Br)cc(OC)c2OC32CCN(Cc3ccccc3)CC2)c1 (stereo not given) | 101% |
| CCOC(=O)C(C)(C#N)C1C=CCCC1 (stereo not given) | 87.9% |
| CN1CCN(CCCOc2cccc3nc(Nc4cc(Cl)cc(Cl)c4)ccc23)CC1 | 7.72% (active) |
| CCNc1ncnc2c1cnn2C1CCCO1 (stereo not given) | 105% |
| O=C(C(=O)c1ccc2c(c1)OCO2)c1ccc2c(c1)OCO2 | 104% |
| CC1SC(c2ccc(N(C)C)cc2)N(NC(=O)C(O)(c2ccccc2)c2ccccc2)C1=O (stereo not given) | 110% |
| CC1=C[C@H]2c3c(c(O)c(O)c4oc5cc(O)ccc5c(=O)c34)[C@H](c3cc(O)c(O)c4oc5cc(O)ccc5c(=O)c34)[C@H]2C(C)(C)C1 | 22.1% |
| C=CC(=O)Nc1cccc(-c2nc(SC)nc(Nc3ccccc3OC)c2C#N)c1 | 74.5% |
| O=C1c2ccccc2C(=O)c2c(N=Nc3[nH]c(=S)[nH]c3O)cccc21 | 28.9% |
| CC[N+](CC)=c1sc2c(s1)C(c1ccc(Cl)cc1)Oc1ccc(Cl)cc1-2 (stereo not given) | 12% |
| Cn1cc(-c2nonc2-c2c[nH]c3ccccc23)c2cccnc21 | 46.4% |
| COc1ccc(/C=C/C(=O)c2ccc(O)c(CN3CCN(c4cc5c(cc4F)c(=O)c(C(=O)O)cn5C4CC4)CC3)c2)cc1 | 24% |
| COC(=O)[C@@H]1CCCN1C(=O)[C@@H]1CCCN1C(=O)[C@H](Cc1ccccc1)NC(=S)Nc1cc(C(F)(F)F)cc(C(F)(F)F)c1 | 33.3% |
| COc1cccc(-c2nc3sccn3c2-c2ccnc(NCCCNS(=O)(=O)c3cccc(F)c3)c2)c1 | 55% |
| O=C1NC(=S)NC(=O)C1CC(=O)n1c(-c2ccccc2)nc2ccccc21 | 94.8% |
| Nc1n[nH]c2ccc([C@@H]3Nc4cc5c(cc4[C@H]4C6CCC(C6)[C@@H]34)C(=O)NC5)cc12 (stereo not given in full) | 28.2% |
| C=C(C)C(=O)Nc1ccc(NC(C)C)cc1 | 105% |
| CC(=O)c1cc2c(N)c(C(=O)Nc3ccccc3)sc2nc1C | 68.4% |

| Structure (SMILES) | growth |
| --- | --- |
| NC(=NC1C2CC3CC(C2)CC1C3)Nc1ccc(I)cc1 (stereo not given) | 27.5% |
| N#Cc1c(-c2ccc(Cl)cc2)nc(NN=Cc2ccco2)nc1N1CCOCC1 | 80% |
| Nc1ccc(S(=O)(=O)O)c2ccc(N=Nc3ccc(N=Nc4ccc(S(=O)(=O)O)cc4)c4ccccc34)c(O)c12 | 95.9% |
| CN(CCCCCl)P(=O)(OCc1ccc([N+](=O)[O-])o1)C(F)(F)c1ccc(CC(=O)NC[C@@H](O)/C=C\[C@@H](O)[C@H](CO)Cc2ccccc2)cc1 (stereo not given in full) | 102% |
| C=CC(=O)Nc1cccc(Nc2nc(SC)nc(-c3cccc([N+](=O)[O-])c3)c2C#N)c1 | 79.5% |
| CS(=O)(=O)c1ccc(-n2nc(-c3ccc(Br)cc3)c3ccccc3c2=O)cc1 | 92.5% |
| CCCCn1c(-c2ccc(C(=O)O/N=C(\N)c3ccc4ccccc4c3)cc2)nc(-c2ccccc2)c1-c1ccccc1 | 70.3% |
| COc1ccc(CN2c3ccccc3Sc3ccccc32)cc1O | 33% |
| O=C(N(c1ccccc1)c1ccccc1)n1ccc2nc(Cl)nc(Cl)c21 | 58.5% |
| Cc1cc(N2CCCC2)nc(NC2CCCC(Nc3ccnc4cc(Cl)ccc34)C2)n1 (stereo not given) | -20.3% (active) |
| Cc1nc(/N=C(\N)NC(=O)Nc2cccc([N+](=O)[O-])c2)sc1C | 90.1% |
| Brc1ccc(-c2csc(Nc3ccccn3)n2)cc1 | 99.4% |
| CC(C)(C)c1cc(/C=N\NC(=O)/C=C/C=C/c2ccc3c(c2)OCO3)c(O)c(C(C)(C)C)c1 | 85.5% |
| CCCCCC(=O)Oc1ccc(/C(=C(\C)c2ccc(OC)cc2)c2ccc(OCCN3CCCCC3)cc2)cc1 | 74.4% |
| Cc1cc2c3ccccc3ccc2[n+]2ccccc12 | 4.52% (active) |
| CC(C)CSc1nc(N)nc2c1ncn2C1OC(CO)C(O)C1O (stereo not given) | 104% |
| COc1ccc(/C=C\c2cc(OC)c(OC)c(OC)c2)cc1OC(=O)c1cccc(Cn2cc(CCOC(=O)[C@H](N)Cc3cn(C)c4ccccc34)nn2)c1 | 31.2% |
| CC1=CC(=NN=c2cc(C)n([O-])c(C)c2)C=C(C)[N+]1=O | 103% |
| CN1CCN(CCCOc2cccc3nc(Nc4ccc(Cl)c(F)c4)ccc23)CC1 | 42.3% |
| COc1ccc(S(=O)(=O)N2CCN(C)CC2)cc1NC(=O)c1[nH]c(C)c2c1CCCCC2=O | 66.5% |

Source: PubChem BioAssay (NCI)
